In PubChem BioAssay AID1159580 (chemical genetic matrix, 2015):
The campaign covered roughly 5,500 compounds. About 2,000 (36%) were called active. About 18% were inconclusive and are not listed. No stated cut-off is given here; in the data, active means normalized growth mostly below about 0.91 (no sharp cut-off); inconclusive means no clear call, values can overlap the other calls; inactive means mostly above about 0.92. Some of the results follow.

Experiment: chemical genetic growth profiling, strain panel (AID 1159580);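 further: tested at 20 µM; growth read once vehicle control cultures reached saturation at 30 °C; 1 = growth at the plate median or of vehicle wells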
Details: growth OD

Measured: normalized growth

CC(=O)O[C@H]1CC[C@]2(C)C3C(=O)[C@@H](OC(C)=O)[C@@]4(C)C(C[C@@H]5O[C@]6(CCC(C)CO6)[C@@H](C)[C@@H]54)C3CC[C@H]2C1 (stereo not given in full)
inactive: S. cerevisiae deletion strains, locus YBR021W, strain FUR4, stronger effect = lower value 1.01 | S. cerevisiae deletion strains, locus YBR229C, strain ROT2, stronger effect = lower value 0.997 | S. cerevisiae deletion strains, locus YCL029C, strain bik1, stronger effect = lower value 0.996 | S. cerevisiae deletion strains, locus YDL035C, strain GPR1, stronger effect = lower value 1.03 | S. cerevisiae deletion strains, locus YDL074C, strain BRE1, stronger effect = lower value 1.06 | S. cerevisiae deletion strains, locus YDL101C, strain DUN1, stronger effect = lower value 0.986 | S. cerevisiae deletion strains, locus YDL134C, strain PPH21, stronger effect = lower value 0.998 | S. cerevisiae deletion strains, locus YDL185W, strain tfp1, stronger effect = lower value 0.986 | S. cerevisiae deletion strains, locus YDL192W, strain arf1, stronger effect = lower value 1 | S. cerevisiae deletion strains, locus YDR101C, strain arx1, stronger effect = lower value 1.01 | S. cerevisiae deletion strains, locus YDR162C, strain NBP2, stronger effect = lower value 1.02 | S. cerevisiae deletion strains, locus YDR318W, strain mcm21, stronger effect = lower value 0.991 | S. cerevisiae deletion strains, locus YDR388W, stronger effect = lower value 0.99 | S. cerevisiae deletion strains, locus YDR502C, strain sam2, stronger effect = lower value 0.984 | S. cerevisiae deletion strains, locus YEL061C, strain CIN8, stronger effect = lower value 0.999 | S. cerevisiae deletion strains, locus YER110C, stronger effect = lower value 0.983 | S. cerevisiae deletion strains, locus YER155C, strain BEM2, stronger effect = lower value 0.984 | S. cerevisiae deletion strains, locus YER167W, strain BCK2, stronger effect = lower value 0.993 | S. cerevisiae deletion strains, locus YGL078C, strain dbp3, stronger effect = lower value 0.963 | S. cerevisiae deletion strains, locus YGL086W, strain mad1, stronger effect = lower value 0.986 | S. cerevisiae deletion strains, locus YGL248W, strain PDE1, stronger effect = lower value 0.985 | S. cerevisiae deletion strains, locus YGR135W, strain pre9, stronger effect = lower value 0.978 | S. cerevisiae deletion strains, locus YGR252W, strain gcn5, stronger effect = lower value 1.04 | S. cerevisiae deletion strains, locus YHR030C, strain SLT2, stronger effect = lower value 0.992 | S. cerevisiae deletion strains, locus YHR079C, strain IRE1 (second series), stronger effect = lower value 0.99 | S. cerevisiae deletion strains, locus YHR094C, strain hxt1, stronger effect = lower value 0.987 | S. cerevisiae deletion strains, locus YHR129C, strain ARP1, stronger effect = lower value 0.991 | S. cerevisiae deletion strains, locus YHR200W, strain rpn10, stronger effect = lower value 0.982 | S. cerevisiae deletion strains, locus YIL066C, strain RNR3, stronger effect = lower value 1.01 | S. cerevisiae deletion strains, locus YIL073C, strain SPO22, stronger effect = lower value 1.01 | S. cerevisiae deletion strains, locus YIL125W, strain kgd1, stronger effect = lower value 0.987 | S. cerevisiae deletion strains, locus YIR030C, strain dcg1, stronger effect = lower value 0.988 | S. cerevisiae deletion strains, locus YJL095W, strain BCK1, stronger effect = lower value 0.996 | S. cerevisiae deletion strains, locus YJL134W, strain LCB3, stronger effect = lower value 0.993 | S. cerevisiae deletion strains, locus YJL168C, strain set2, stronger effect = lower value 0.994 | S. cerevisiae deletion strains, locus YJL187C, strain SWE1 (second series), stronger effect = lower value 0.988 | S. cerevisiae deletion strains, locus YKL009W, strain mrt4, stronger effect = lower value 0.994 | S. cerevisiae deletion strains, locus YKL068W, stronger effect = lower value 0.997 | S. cerevisiae deletion strains, locus YKL085W, strain MDH1 (second series), stronger effect = lower value 0.987 | S. cerevisiae deletion strains, locus YKL085W, strain MDH1, stronger effect = lower value 0.987 | S. cerevisiae deletion strains, locus YKL190W, strain CNB1, stronger effect = lower value 0.998 | S. cerevisiae deletion strains, locus YKR001C, strain vps1, stronger effect = lower value 0.982 | S. cerevisiae deletion strains, locus YLR039C, strain RIC1, stronger effect = lower value 1.05 | S. cerevisiae deletion strains, locus YLR058C, strain SHM2, stronger effect = lower value 1 | S. cerevisiae deletion strains, locus YLR102C, strain apc9, stronger effect = lower value 0.985 | S. cerevisiae deletion strains, locus YLR268W, strain sec22, stronger effect = lower value 1.01 | S. cerevisiae deletion strains, locus YLR330W, strain CHS5, stronger effect = lower value 0.996 | S. cerevisiae deletion strains, locus YLR371W, strain rom2, stronger effect = lower value 0.99 | S. cerevisiae deletion strains, locus YLR418C, strain cdc73, stronger effect = lower value 0.977 | S. cerevisiae deletion strains, locus YML016C, strain PPZ1, stronger effect = lower value 0.981 | S. cerevisiae deletion strains, locus YML032C, strain rad52, stronger effect = lower value 1.01 | S. cerevisiae deletion strains, locus YML124C, strain tub3, stronger effect = lower value 0.991 | S. cerevisiae deletion strains, locus YMR078C, strain ctf18, stronger effect = lower value 0.992 | S. cerevisiae deletion strains, locus YMR223W, strain ubp8, stronger effect = lower value 0.994 | S. cerevisiae deletion strains, locus YMR307W, strain GAS1, stronger effect = lower value 1 | S. cerevisiae deletion strains, locus YNL067W, strain RPL9B, stronger effect = lower value 0.981 | S. cerevisiae deletion strains, locus YNL153C, strain GIM3, stronger effect = lower value 0.988 | S. cerevisiae deletion strains, locus YNL233W, strain BNI4, stronger effect = lower value 0.988 | S. cerevisiae deletion strains, locus YNL250W, strain rad50, stronger effect = lower value 0.968 | S. cerevisiae deletion strains, locus YNL271C, strain bni1, stronger effect = lower value 0.976 | S. cerevisiae deletion strains, locus YNL298W, strain CLA4, stronger effect = lower value 0.991 | S. cerevisiae deletion strains, locus YNL307C, strain MCK1, stronger effect = lower value 0.986 | S. cerevisiae deletion strains, locus YNL322C, strain KRE1, stronger effect = lower value 0.997 | S. cerevisiae deletion strains, locus YNR052C, strain pop2, stronger effect = lower value 0.974 | S. cerevisiae deletion strains, locus YOL012C, strain htz1 0.895 | S. cerevisiae deletion strains, locus YOL147C, strain pex11, stronger effect = lower value 0.986 | S. cerevisiae deletion strains, locus YOR061W, strain CKA2, stronger effect = lower value 1 | S. cerevisiae deletion strains, locus YOR069W, strain VPS5, stronger effect = lower value 0.996 | S. cerevisiae deletion strains, locus YOR136W, strain idh2, stronger effect = lower value 0.988 | S. cerevisiae deletion strains, locus YOR144C, strain elg1, stronger effect = lower value 0.992 | S. cerevisiae deletion strains, locus YOR184W, strain ser1, stronger effect = lower value 1.01 | S. cerevisiae deletion strains, locus YOR316C, strain cot1, stronger effect = lower value 0.987 | S. cerevisiae deletion strains, locus YPL055C, strain LGE1, stronger effect = lower value 1.02 | S. cerevisiae deletion strains, locus YPL241C, strain CIN2, stronger effect = lower value 0.996 | S. cerevisiae deletion strains, locus YPR119W, strain clb2, stronger effect = lower value 0.98 | S. cerevisiae deletion strains, locus YPR141C, strain kar3, stronger effect = lower value 0.983 | S. cerevisiae deletion strains, locus YPR163C, strain tif3, stronger effect = lower value 0.991 | S. cerevisiae deletion strains, locus YPR167C, strain met16, stronger effect = lower value 0.976 | S. cerevisiae deletion strains, strain wtn01, stronger effect = lower value 1.01 | S. cerevisiae strains, strain wild type, stronger effect = lower value 1.01
